Source: PubChem (National Center for Advancing Translational Sciences (NCATS))
The list is not random: actives were taken first. Their share in the collection is about 3.8%.
mIDH1 inhibitor = inhibitors of human mutant IDH1 R132H. O75874. IDH1-R132H enzyme, NADPH consumption, diaphorase/resazurin fluorescence. Potency, µM (top dose mostly 76.6 µM), for the others: top-dose activity change, negative = inhibition, most hits filed as inhibitors. actives 0.093% (n = 390,000); also: potency is read from the fitted curve at half-maximal effect; % is scaled to controls: 0 for no effect and ±100 for the full control effect; nearly all actives have a fitted effect of over 65% in size
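IDH1-R132H (0.5 ug/mL dispensed) in pH 7.5 Tris buffer was preincubated 30 min with compound, then given a substrate mix of 0.016 mM NADPH and 2 mM alpha-KG for 80 min at room temperature; remaining NADPH was read by diaphorase/resazurin fluorescence.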
Nrf2 ARE act = Nrf2 pathway activation. AREc32 ARE-luciferase reporter (MCF7-derived line), luminescence, 24 h. Potency, µM (titrated, usually from 46.1 µM), without a hit: at the top dose activation, actives largely listed as activators. actives 0.31% (n = 410,000); also: potency is read from the fitted curve at half-maximal effect; % of control where 0% means no effect; nearly all actives have a fitted effect of over 65% in size
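Luciferase luminescence (Steady-Glo, 30 min at room temperature) served as the read-out of ARE activation in AREc32 cells treated with compounds for 24 hr at 37 deg C.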
ELG1 DNA repair = inhibitors of ELG1-dependent DNA repair in HEK293T cells; HEK293T ELG1-luciferase reporter, luminescence, 16 h; DNA damage induced by 5-fluorouridine; Potency, µM (doses to about 46.1 µM), for the others: at the highest dose activity change, negative = inhibition, most hits filed as inhibitors; actives 2.3% (n = 330,000); also: potency is read from the fitted curve at half-maximal effect; % is scaled to controls: 0 for no effect and ±100 for the full control effect; nearly all actives have a fitted effect of over 55% in size
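Step one: seed 2,000 cells per well. Step two: pin-transfer compound or DMSO alongside 5-fluorouridine. Step three: incubate 16 hr, 37 °C, 5% CO2. Step four: add ONE-Glo, wait 30 min, read luminescence.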
A549 tox-1 = kills or reduces viability of A549 cells in Nrf2 counter-screen | AID 504648 | Potency, µM (series often up to 46 µM), for inactives: at the top dose activity change, negative = cytotoxicity, hits mostly inhibitors | actives 0.16% (n = 390,000) | A549 ARE-Fluc cells, CellTiter-Fluor viability, 18-24 h; also: potency is read from the fitted curve at half-maximal effect; % is scaled to controls: 0 for no effect and ±100 for the full control effect
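A549 ARE_Fluc cells in 5% FBS OPTI-MEM were exposed to compounds in concentration-response for 18-24 h at 37 deg C. Viability was read by CellTiter-Fluor fluorescence (Ex 405/Em 525) after 30 min, before the luciferase read.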
Nrf2 inh = inhibitors of Nrf2 signaling; A549 ARE-Fluc reporter, luciferase luminescence, 18-24 h; Potency, µM (titrated, usually from 46 µM), inactives show top-dose activity change, negative = inhibition, actives largely listed as inhibitors; actives 2.1% (n = 360,000); AID 504444; also: potency is read from the fitted curve at half-maximal effect; % is scaled to controls: 0 for no effect and ±100 for the full control effect; nearly all actives have a fitted effect of over 60% in size
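In this cell-based qHTS, ARE-driven firefly luciferase in A549 cells reports Nrf2 activity; the luminescent signal after BugLite lysis is the measured value, with a prior CellTiter-Fluor read for cell health.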
FLuc counter 3 = firefly luciferase inhibition, Nrf2 hit validation | Potency, µM (highest dose often 57.5 µM), for inactives: at the highest dose activity change, negative = inhibition, most hits filed as inhibitors | actives 4% (n = 1,400) | purified firefly luciferase, luminescence inhibition | shares compounds with Nrf2 inh; also: potency is read from the fitted curve at half-maximal effect; % is scaled to controls: 0 for no effect and ±100 for the full control effect; nearly all actives have a fitted effect of over 65% in size
A549 tox-2 = counter-screen for Nrf2 inhibitors: cytotoxicity in A549 ARE cells; AID 720523; Potency, µM (titrated, usually from 46.1 µM), for the others: top-dose activity change, negative = cytotoxicity, usual class: inhibitors; shares compounds with Nrf2 inh; actives 2% (n = 1,400); A549 ARE-Fluc cells, cytotoxicity counterscreen;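 also: potency is read from the fitted curve at half-maximal effect; cells exposed to compounds for 18 to 24 hours; % is scaled to controls: 0 for no effect and ±100 for the full control effect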
Nrf2 ARE inh = reduces Nrf2 ARE reporter signal in A549 cells. shares compounds with Nrf2 inh. A549 ARE-firefly luciferase reporter, luminescence. Potency, µM (doses to about 46.1 µM), for the others: top-dose activity change, negative = inhibition, hits mostly inhibitors. actives 74% (n = 1,400). AID 720524; also: potency is read from the fitted curve at half-maximal effect; % is scaled to controls: 0 for no effect and ±100 for the full control effect; nearly all actives have a fitted effect of over 65% in size
ELG1 FLuc counter = luciferase inhibition in cell-free luciferin readout for ELG1 hits; actives 3% (n = 350); cell-free firefly luciferase luminescence counter-screen, ViewLux; AID 624247; shares compounds with ELG1 DNA repair; Potency, µM (series often up to 46.1 µM), for inactives: top-dose activity change, negative = inhibition, usual class: inhibitors; also: potency is read from the fitted curve at half-maximal effect; % is scaled to controls: 0 for no effect and ±100 for the full control effect
ELG1-Luc inh = inhibits ELG1-dependent DNA repair in HEK293T cells, confirmed. actives 68% (n = 670). shares compounds with ELG1 DNA repair. Potency, µM (series often up to 46.1 µM), inactives show at the highest dose activity change, negative = inhibition, usual class: inhibitors. AID 624248. HEK293T ELG1-luciferase levels, luminescence; cells co-treated with 5-fluorouridine; also: potency is read from the fitted curve at half-maximal effect; % is scaled to controls: 0 for no effect and ±100 for the full control effect; nearly all actives have a fitted effect of over 55% in size
ELG1 MMS Luc = inhibits ELG1-dependent repair under MMS stimulation in HEK293T cells; Potency, µM (highest dose often 46.1 µM), without a hit: at the highest dose activity change, negative = inhibition, usual class: inhibitors; HEK293T luciferase-tagged ELG1 level, MMS stimulated; AID 624249; actives 53% (n = 670); shares compounds with ELG1 DNA repair; also: potency is read from the fitted curve at half-maximal effect; % is scaled to controls: 0 for no effect and ±100 for the full control effect; nearly all actives have a fitted effect of over 60% in size
ELG1 5FU viab = confirmation of ELG1 repair inhibitors: viability with 5FU | shares compounds with ELG1 DNA repair | cell viability with 5-FU, ELG1-dependent repair | Potency, µM (titrated, usually from 46.1 µM), without a hit: at the highest dose activity change, negative = viability loss, most hits filed as cytotoxic | 670 tested, under 10 active | AID 624250;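 also: ELG1-luc HEK293T cells cotreated with 5-fluorouridine at 10 µM final; potency is read from the fitted curve at half-maximal effect; viability measured 16 h after compound addition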
ELG1 MMS viab = confirmation of ELG1 repair inhibitors: viability with MMS. AID 624251. Cell viability with MMS, ELG1-dependent DNA repair. actives 33% (n = 670). Potency, µM (series often up to 46.1 µM), for inactives: at the top dose activity change, negative = viability loss, usual class: cytotoxic. shares compounds with ELG1 DNA repair;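 also: ELG1-luc HEK293T cells co-treated with 10 µM MMS; potency is read from the fitted curve at half-maximal effect; viability read 16 h after compound addition; % is scaled to controls: 0 for no effect and ±100 for the full control effect; nearly all actives have a fitted effect of over 60% in size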
Cell viab unstim = affects unstimulated cell viability, ELG1 hit counter-screen; shares compounds with ELG1 DNA repair; cell viability counter-screen, unstimulated, luminescence; AID 624252; actives 8% (n = 900); Potency, µM (titrated, usually from 45.9 µM), for inactives: at the highest dose activity change, negative = loss of viability, hits mostly cytotoxic;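 also: potency is read from the fitted curve at half-maximal effect; compound exposure lasted 16 hours before reading; % is scaled to controls: 0 for no effect and ±100 for the full control effect; nearly all actives have a fitted effect of over 55% in size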
FLuc enzyme = counter-screen for ELG1 repair inhibitors: firefly luciferase inhibition. shares compounds with ELG1 DNA repair. purified firefly luciferase, luminescence counter-screen. Potency, µM (top dose mostly 57.5 µM), without a hit: at the top dose activity, negative = inhibition, hits mostly inhibitors. actives 10% (n = 350); also: potency is read from the fitted curve at half-maximal effect; % is scaled to controls: 0 for no effect and ±100 for the full control effect
IDH1 autofl = autofluorescence interference, mutant IDH1 hit counter-screen; shares compounds with mIDH1 inhibitor; Resorufin detection reagent fluorescence interference, cell-free; inhibition of signal, % at 51.2 µM; 750 tested, under 10 active;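 also: 0% = wells with normal resorufin and full inhibition = wells lacking resorufin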
WT IDH1 inh = wild-type IDH1 (human) inhibition counterscreen; AID 623995; Potency, µM (titrated, usually from 115 µM), for inactives: top-dose activity change, negative = inhibition, usual class: inhibitors; WT IDH1 enzyme, NADPH diaphorase/resazurin fluorescence; shares compounds with mIDH1 inhibitor; actives 9% (n = 750);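 also: potency is read from the fitted curve at half-maximal effect; 0% = full WT IDH1 enzyme control and full inhibition = no enzyme wells; nearly all actives have a fitted effect of over 55% in size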
IDH1 R132H conf = confirmation of human mutant IDH1 inhibitors; shares compounds with mIDH1 inhibitor; IDH1 R132H enzyme, NADPH diaphorase/resazurin fluorescence; Potency, µM (titrated, usually from 76.6 µM), without a hit: at the top dose activity change, negative = inhibition, actives largely listed as inhibitors; actives 83% (n = 750); also: potency is read from the fitted curve at half-maximal effect; nearly all actives have a fitted effect of over 50% in size
Numbers without * were called inactive; ? = inconclusive; · = not tested or not shown; [ ] = dose if it differs, or a comment. Calls follow the shape of the dose curve; as a rule, active = well fitted curve in the direction sought with a large enough effect; inconclusive = small, poorly fitted or top-dose-only effect, or another doubt; inactive = no such curve, though single readings can be large; an effect the other way counts as inactive or inconclusive.

SMILES	mIDH1 inhibitor	Nrf2 ARE act	ELG1 DNA repair	A549 tox-1	Nrf2 inh	Cell viab unstim	others
CC1=CC(C)CC(C)OC(=O)CC(c2ccc(O)cc2)NC(=O)C(Cc2c(Br)[nH]c3ccccc23)N(C)C(=O)C(C)NC(=O)C(C)C1 (stereo unspecified)	-5%	-2%	·	1.8µM*	0.58µM*	·	FLuc counter 3=-11%;A549 tox-2=?;Nrf2 ARE inh=1.5µM*
CC(=O)OCC1=C[C@H]2[C@@H]3C(C)(C)[C@]3(OC(=O)Cc3ccccc3)C[C@@H](C)[C@]2(O)[C@@H]2C=C(C)C(=O)[C@@]2(O)C1	·	·	·	·	·	?
CCc1cc2c(=O)n(C(C)C(=O)OC3CCCCC3)cnc2s1 (stereo unspecified)	3%	4%	?	8%	·	·
Cc1ccc(NC(=O)CSc2nc(-c3ccco3)cc(C(F)(F)F)n2)c(C)c1	?	-1%	·	-11%	6%	·
O=C(Nc1ccncc1)c1cccn(Cc2ccccc2)c1=O	-1%	1%[9.22 µM]	3.3µM*	-1%	?	?	ELG1-Luc inh=8%;ELG1 MMS Luc=2.2µM*;ELG1 5FU viab=2%;ELG1 MMS viab=2.5µM*
C=C1C(=O)O[C@@H]2C[C@@H](C)[C@@H]3C=CC(=O)[C@@]3(C)[C@@H](OC(=O)CC(=O)O[C@H]3[C@@H]4C(=C)C(=O)O[C@@H]4C[C@@H](C)[C@@H]4C=CC(=O)[C@]43C)[C@H]12	?	-3%	?	15µM*	2.6µM*	·	FLuc counter 3=?;A549 tox-2=2.9µM*;Nrf2 ARE inh=2.1µM*;IDH1 autofl=9;WT IDH1 inh=-10%;IDH1 R132H conf=?
Cc1ccc(S(=O)(=O)N(C)C/N=C(\N)N[N+](=O)[O-])cc1	2%	0%	5%	0%	-11%	·
Oc1ccccc1-[n+]1c(-c2ccccc2)cc(-c2ccccc2)cc1-c1ccccc1	2%	5%	?	-7%	-1%	·
Cc1ccc(C)c(N2CCN(C(=O)CCNS(=O)(=O)c3ccc4c(c3)oc(=O)n4C)CC2)c1	4%	-1%	?	-5%	-18%	·
CCCC(=O)O[C@@H]1[C@@H](C)[C@@]2(O)[C@@H](C=C(CO)C[C@]3(O)C(=O)C(C)=C[C@@H]23)[C@@H]2C(C)(C)[C@]12OC(=O)CCC	·	·	·	·	·	?
CC1(C)c2[nH]c3ccccc3c2C[C@@H]2C(=O)N(Cc3ccccc3F)C(=O)N21	·	6%	·	8%	0%	·
CCCCCCCCCCCCCC(=O)O[C@@H]1[C@@H](C)[C@@]2(O)[C@H](C=C(CO)C[C@]3(O)C(=O)C(C)=C[C@@H]23)[C@@H]2C(C)(C)C12OC(C)=O (stereo partly specified)	·	·	·	·	·	?	ELG1 FLuc counter=79%;FLuc enzyme=?
CO/C1=C\C(C)=C\[C@@H](C)[C@@H](O)[C@H](C)C/C(C)=C/C=C/[C@H](OC)[C@H]([C@@H](C)[C@@H](O)[C@H](C)[C@H]2C[C@@H](O)[C@H](C)[C@@H](C(C)C)O2)OC1=O	·	·	·	·	·	?	ELG1 FLuc counter=5%;ELG1-Luc inh=-3%;ELG1 MMS Luc=-19%;ELG1 5FU viab=-8%;ELG1 MMS viab=?;FLuc enzyme=-1%
O=C(C1CCCN(S(=O)(=O)c2cccc3nsnc23)C1)N1CCC2(CC1)OCCO2 (stereo unspecified)	2%	0%	-2%	0%	6%	·
COc1ccc(/C(=N/OC(C)=O)c2nccc3cc(OC)c(OC)cc23)cc1OC	-7%	2%	3.3µM*	0%	4%	4%	ELG1-Luc inh=?;ELG1 MMS Luc=2%;ELG1 5FU viab=?;ELG1 MMS viab=8%
